PubChem BioAssay (NCATS)
Results filed as inconclusive are left out. Entries that show only a call come without a potency. Active and inactive are the calls of the source. Unless noted, calls come from the whole dose curve; as a rule, active = well fitted curve in the direction sought with a large enough effect in the repeat runs; inconclusive = weak or mixed curves; inactive = no such curve, though single readings can be large; an effect the other way counts as inactive or inconclusive.

Tests used:
[1] = Confirmation and Secondary Assay for Modulators of Hemoglobin Beta Chain Splicing at IVS2 654 locus (AID 910; active = well fitted curve in the direction sought with a large enough effect; an effect the other way counts as inactive or inconclusive;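 note: HeLa cells stably carrying EGFP split by mutant beta-globin IVS2-654 intron; per-well total GFP intensity by laser scanning cytometry after 2-day treatment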)
Outline: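 Readout: per-well total peak green fluorescence (488 nm ex, 500–520 nm em) from objects 5–250 µm, reflecting correct splicing of an EGFP-654 reporter. Compounds were applied for 2 days at 37 °C to overnight-plated HeLa EGFP-654 cells; controls were DMSO and 500 nM IVS2-654 PNA.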

[2] = Confirmation and Secondary Assay for Modulators of Hemoglobin Beta Chain Splicing at IVS2 705 locus (AID 930; active = well fitted curve in the direction sought with a large enough effect; an effect the other way counts as inactive or inconclusive;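 note: HeLa cells stably expressing the EGFP-705 splicing reporter; GFP fluorescence per well restored by corrected splicing of the IVS2-705 intron in EGFP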)
Outline: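 First, HeLa EGFP-705 cells are seeded at 500/well in Optimem with 2% FCS and left overnight. Next, compound or DMSO is added for 2 days. Finally wells are laser-scanned and total peak GFP intensity scored.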

[3] = qHTS Assay for Lipid Storage Modulators (AID 1519; calls by dose curve); details: Drosophila S3 cells, BODIPY lipid droplet/cell ratio, laser cytometry, cells loaded with oleic acid; for activity change, negative = inhibition: at 57.5 µM (top of the series)
Outline: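 Cells seeded at 5,000 per well were treated with compounds over a concentration series and loaded with oleic acid (400 uM, as added). Lipid droplet fluorescence (488 nm excitation, 500-530 nm channel) was read by laser-scanning cytometry and normalized to 20 uM Triacsin C.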

[4] = target: Cytochrome P450 2D6 (Homo sapiens) (UniProt P10635); experiment: Cytochrome P450 family 2 subfamily D member 6 (CYP2D6) small molecule antagonists: luciferase biochemical (cell-free) qHTS assay (AID 1645840); note: nearly all actives have a fitted effect of over 55% in size; note: potency is the fitted concentration of half-maximal effect
Outline: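 P450-Glo CYP2D6 system: proluciferin substrate converted by enzyme to luciferin, read by luminescence proportional to activity. Enzyme-substrate mix with compound 10 min at room temperature, then NADPH regeneration 1 h before detection reagent.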

[5] = target: Cytochrome P450 3A4 (Homo sapiens) (UniProt P08684); experiment: Cytochrome P450 family 3 subfamily A member 4 (CYP3A4) small molecule antagonists: luciferase qHTS assay (AID 1645841); note: nearly all actives have a fitted effect of over 45% in size; note: potency is the fitted concentration of half-maximal effect
Outline: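 Luminescent CYP3A4 activity readout: compounds plus enzyme-substrate mix 10 min at room temperature, reaction started with NADPH regenerating system for 1 h, stopped with detection reagent, read after 20 min. Ketoconazole served as control.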

[6] = target: Cytochrome P450 2C9 (Homo sapiens) (UniProt P11712); experiment: Cytochrome P450 family 2 subfamily C member 9 (CYP2C9) small molecule antagonists: luciferase biochemical (cell-free) qHTS assay (AID 1645842); note: nearly all actives have a fitted effect of over 55% in size; note: potency is the fitted concentration of half-maximal effect
Outline: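 P450-Glo CYP2C9 system: proluciferin substrate with enzyme in mix containing 0.4% BSA, 10 min at room temperature, then NADPH regeneration solution added and incubated 1 h at 37C. Detection reagent stopped reaction; luminescence read after 20 min as RLU.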

[7] = target: Cytochrome P450 3A4 (Homo sapiens) (UniProt P08684); experiment: qHTS Assay for Activators of Cytochrome P450 3A4 (AID 885; active = well fitted curve in the direction sought with a large enough effect; an effect the other way counts as inactive or inconclusive; note: nearly all actives have a fitted effect of over 65% in size)
Outline: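 Activators are scored by enhanced luminescence from CYP3A4 conversion of luciferin-PPXE (25uM, equal to KM) to luciferin, after 60 min at RT with an NADPH-regenerating system.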

[8] = target: ATP-dependent 6-phosphofructokinase (Trypanosoma brucei brucei) (UniProt O15648); experiment: qHTS Assay to Find Inhibitors of T. brucei phosphofructokinase: hit validation (AID 492961; active = well fitted curve in the direction sought with a large enough effect; an effect the other way counts as inactive or inconclusive;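 note: luminescence reports ADP formed as PFK phosphorylates fructose-6-phosphate with ATP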)
Outline: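 In this biochemical qHTS validation, titrated compounds were tested against 1.25 nM PFK with 0.1 mM ATP and 0.5 mM F6P. Percent activity came from controls lacking or containing enzyme.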

[9] = target: Ubiquitin carboxyl-terminal hydrolase 1 (Homo sapiens) (UniProt O94782); experiment: Inhibitors of USP1/UAF1: Pilot qHTS (AID 504865; active = well fitted curve in the direction sought with a large enough effect; an effect the other way counts as inactive or inconclusive;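 note: rhodamine fluorescence freed from ubiquitin-rhodamine substrate followed over time; top concentration of the series differs between compounds; nearly all actives have a fitted effect of over 35% in size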)
Outline: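 In 50mM HEPES pH 7.8 containing 0.5mM EDTA, 1mM TCEP, 0.1 mg/ml BSA and 0.01% Tween-20, 1nM USP1/UAF1 is exposed to compound for 15 min, then Ub-Rho (150nM final) is added and fluorescence is read over time.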

[10] = target: Luciferin 4-monooxygenase (Photinus pyralis) (UniProt P08659); experiment: Biochemical firefly luciferase enzyme assay for NPC (AID 624030; active = well fitted curve in the direction sought with a large enough effect; an effect the other way counts as inactive or inconclusive;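 note: purified P. pyralis luciferase at 10 nM with luciferin and ATP substrate; nearly all actives have a fitted effect of over 70% in size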)
Outline: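 Direct inhibition of firefly luciferase enzyme (10 nM final, 50 mM Tris Acetate) assessed by luminescence within 5 minutes. Percent activity scaled between DMSO and PTC124 positive control, with concentration-effect curves classified by fit quality and response.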

[11] = S16 Schwann cell viability assay (CellTiter-Glo assay) (AID 624031; active = well fitted curve in the direction sought with a large enough effect; an effect the other way counts as inactive or inconclusive;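 note: native untransfected S16 rat Schwann cells; nearly all actives have a fitted effect of over 70% in size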)
Outline: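 Counter-screen for cytotoxicity: parental S16 rat Schwann cells lacking the PMP22 reporters, treated 24 h with compound, viability from cellular ATP by CellTiter-Glo luminescence, normalized to DMSO (0%) and no-cell wells.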

[12] = S16 Schwann cell PMP22 intronic element firefly luciferase assay (AID 624032; active = well fitted curve in the direction sought with a large enough effect; an effect the other way counts as inactive or inconclusive; note: nearly all actives have a fitted effect of over 30% in size)
Outline: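 Luciferase reporter of PMP22 intronic-element expression in stably transfected S16 rat Schwann cells, read by ONE-Glo luminescence after 24 h compound exposure at 37 C. Activity scaled between DMSO (0%) and positive-control PTC124; concentration-effect curves quality-classified.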

[13] = S16 Schwann cell PMP22 intronic element beta-lactamase assay (AID 624044; calls by dose curve; note: nearly all actives have a fitted effect of over 15% in size)
Outline: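 Beta-lactamase reporter under a PMP22 intronic regulatory element in stable S16 rat Schwann cells; 24 h compound exposure. 460 nm blue signal normalized between DMSO (0%) and potassium clavulanate, with 535 nm FRET tracking viability; curves classed by r2 and response.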

[14] = test system: CP238; experiment: qHTS profiling for inhibitors of Plasmodium falciparum proliferation (AID 504749; active = well fitted curve in the direction sought with a large enough effect; an effect the other way counts as inactive or inconclusive; note: nearly all actives have a fitted effect of over 60% in size); details: P. falciparum in erythrocytes, SYBR Green DNA, 72 h; series mostly up to 12.8 µM
Outline: (§1)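 In a 72 h erythrocytic culture (37 C, humidified, 5% CO2) at 2.5% hematocrit and 0.3% starting parasitemia, compounds were tested; SYBR Green I in detergent lysis buffer stained parasite DNA overnight.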

[15] = test system: CP286; experiment: as above; details: P. falciparum in erythrocytes, SYBR Green DNA, 72 h; series mostly up to 12.8 µM
Outline: as §1

[16] = measured here: cell count channel max response
[17] = measured here: lipid channel max response

Sequence of Cytochrome P450 2C9 (Homo sapiens) (P11712 whole entry, looked up): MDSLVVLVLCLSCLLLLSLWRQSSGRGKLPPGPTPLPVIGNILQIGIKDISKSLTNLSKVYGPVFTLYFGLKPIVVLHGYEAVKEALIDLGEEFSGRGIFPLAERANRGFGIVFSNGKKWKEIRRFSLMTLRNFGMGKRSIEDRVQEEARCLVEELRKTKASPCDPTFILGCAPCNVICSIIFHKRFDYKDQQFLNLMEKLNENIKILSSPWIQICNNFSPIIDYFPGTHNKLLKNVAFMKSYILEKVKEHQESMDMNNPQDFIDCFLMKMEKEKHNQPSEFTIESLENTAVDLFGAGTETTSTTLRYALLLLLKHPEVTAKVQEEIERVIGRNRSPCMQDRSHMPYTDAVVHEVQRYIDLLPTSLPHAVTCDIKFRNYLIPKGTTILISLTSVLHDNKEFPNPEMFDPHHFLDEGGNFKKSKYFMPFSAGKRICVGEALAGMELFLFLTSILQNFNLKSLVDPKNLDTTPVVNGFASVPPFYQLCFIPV
Sequence of Cytochrome P450 3A4 (Homo sapiens) (P08684 whole entry, looked up): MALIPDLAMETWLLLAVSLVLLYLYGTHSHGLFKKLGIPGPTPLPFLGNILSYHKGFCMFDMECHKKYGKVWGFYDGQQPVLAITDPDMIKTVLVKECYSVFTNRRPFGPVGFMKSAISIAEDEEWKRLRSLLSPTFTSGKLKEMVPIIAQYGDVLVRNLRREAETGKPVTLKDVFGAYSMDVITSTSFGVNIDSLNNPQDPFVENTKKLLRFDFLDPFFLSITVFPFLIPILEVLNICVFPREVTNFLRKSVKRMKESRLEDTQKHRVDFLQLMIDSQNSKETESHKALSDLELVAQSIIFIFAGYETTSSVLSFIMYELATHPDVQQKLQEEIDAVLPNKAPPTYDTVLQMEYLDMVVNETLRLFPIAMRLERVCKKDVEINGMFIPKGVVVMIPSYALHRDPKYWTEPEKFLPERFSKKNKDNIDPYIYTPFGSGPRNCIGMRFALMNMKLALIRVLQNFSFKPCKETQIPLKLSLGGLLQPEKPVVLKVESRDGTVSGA
Sequence of Cytochrome P450 2D6 (Homo sapiens) (P10635 whole entry, looked up): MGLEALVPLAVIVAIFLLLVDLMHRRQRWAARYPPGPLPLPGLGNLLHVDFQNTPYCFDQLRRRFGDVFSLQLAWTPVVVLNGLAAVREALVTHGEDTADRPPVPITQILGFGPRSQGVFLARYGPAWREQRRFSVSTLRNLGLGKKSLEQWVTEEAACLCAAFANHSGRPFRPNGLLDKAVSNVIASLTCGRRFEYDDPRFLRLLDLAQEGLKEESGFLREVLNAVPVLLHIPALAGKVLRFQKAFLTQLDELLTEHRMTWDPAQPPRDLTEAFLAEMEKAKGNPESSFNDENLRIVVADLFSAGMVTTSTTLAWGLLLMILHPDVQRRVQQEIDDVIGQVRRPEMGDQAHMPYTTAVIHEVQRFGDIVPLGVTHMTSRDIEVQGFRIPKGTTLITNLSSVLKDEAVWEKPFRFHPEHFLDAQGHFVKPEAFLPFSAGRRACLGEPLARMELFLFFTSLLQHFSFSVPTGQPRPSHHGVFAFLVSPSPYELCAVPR
Sequence of Luciferin 4-monooxygenase (Photinus pyralis) (P08659 whole entry, looked up): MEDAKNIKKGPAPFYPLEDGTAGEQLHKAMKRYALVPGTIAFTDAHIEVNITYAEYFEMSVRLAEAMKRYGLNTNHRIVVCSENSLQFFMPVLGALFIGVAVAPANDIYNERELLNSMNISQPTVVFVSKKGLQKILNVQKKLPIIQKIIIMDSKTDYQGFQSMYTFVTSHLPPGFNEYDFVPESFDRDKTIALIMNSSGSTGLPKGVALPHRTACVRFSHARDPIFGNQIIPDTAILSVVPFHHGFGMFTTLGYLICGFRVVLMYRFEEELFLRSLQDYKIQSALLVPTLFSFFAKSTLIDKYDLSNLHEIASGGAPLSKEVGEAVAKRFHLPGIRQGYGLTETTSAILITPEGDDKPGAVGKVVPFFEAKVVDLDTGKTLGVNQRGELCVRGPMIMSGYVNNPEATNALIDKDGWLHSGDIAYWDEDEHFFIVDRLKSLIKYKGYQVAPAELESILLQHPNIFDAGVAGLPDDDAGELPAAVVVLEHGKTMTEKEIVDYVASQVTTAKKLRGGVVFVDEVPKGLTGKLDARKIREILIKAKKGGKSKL
Sequence of ATP-dependent 6-phosphofructokinase (Trypanosoma brucei brucei) (O15648 whole entry, looked up): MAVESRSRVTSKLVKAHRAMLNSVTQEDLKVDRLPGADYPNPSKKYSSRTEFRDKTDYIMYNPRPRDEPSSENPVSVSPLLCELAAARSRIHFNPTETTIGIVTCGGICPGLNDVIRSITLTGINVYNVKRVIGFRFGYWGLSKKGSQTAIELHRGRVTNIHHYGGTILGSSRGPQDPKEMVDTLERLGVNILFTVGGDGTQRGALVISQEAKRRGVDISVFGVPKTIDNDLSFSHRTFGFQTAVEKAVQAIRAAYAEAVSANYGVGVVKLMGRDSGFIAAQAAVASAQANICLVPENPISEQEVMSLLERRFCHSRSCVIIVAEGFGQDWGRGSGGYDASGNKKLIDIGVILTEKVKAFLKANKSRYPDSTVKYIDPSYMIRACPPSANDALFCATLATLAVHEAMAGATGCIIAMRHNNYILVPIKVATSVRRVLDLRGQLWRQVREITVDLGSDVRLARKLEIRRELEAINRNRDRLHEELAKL
Sequence of Ubiquitin carboxyl-terminal hydrolase 1 (Homo sapiens) (O94782 whole entry, looked up): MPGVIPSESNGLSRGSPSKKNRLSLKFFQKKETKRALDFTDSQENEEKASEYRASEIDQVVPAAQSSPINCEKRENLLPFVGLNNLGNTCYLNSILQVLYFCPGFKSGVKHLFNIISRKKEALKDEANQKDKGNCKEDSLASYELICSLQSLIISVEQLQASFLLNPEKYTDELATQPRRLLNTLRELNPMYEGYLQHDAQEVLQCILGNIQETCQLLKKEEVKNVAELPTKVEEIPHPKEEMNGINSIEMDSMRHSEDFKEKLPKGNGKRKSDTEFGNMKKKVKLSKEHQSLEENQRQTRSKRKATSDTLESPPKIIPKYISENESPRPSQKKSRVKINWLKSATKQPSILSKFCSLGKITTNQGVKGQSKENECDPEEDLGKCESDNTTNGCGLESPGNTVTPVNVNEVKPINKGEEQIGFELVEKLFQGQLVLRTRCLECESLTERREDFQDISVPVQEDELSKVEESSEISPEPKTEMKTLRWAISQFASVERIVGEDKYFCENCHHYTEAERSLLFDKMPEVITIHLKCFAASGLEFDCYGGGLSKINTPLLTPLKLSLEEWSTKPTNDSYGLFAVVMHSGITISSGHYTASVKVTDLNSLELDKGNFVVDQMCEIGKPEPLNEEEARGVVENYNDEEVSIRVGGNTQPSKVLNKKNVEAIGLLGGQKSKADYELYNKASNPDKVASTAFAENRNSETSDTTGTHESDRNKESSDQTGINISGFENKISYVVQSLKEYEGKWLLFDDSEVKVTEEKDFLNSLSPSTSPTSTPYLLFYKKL

Question: Which Potency [1] does the source give for CC(=O)OCC(=O)[C@@]1(O)CCC2C3CC[C@H]4CC(O)CC[C@@]4(C)C3C(=O)C[C@]21C (stereo not given in full) here?
Answer: inactive

Question: And the Potency [2]?
Answer: inactive

Question: And the activity change, negative = inhibition [3]?
Answer: 4.69% (inactive)

Question: What about the max response [3, 16] of the same compound?
Answer: -0.527%

Question: What about the max response [3, 17] of the same compound?
Answer: 6.2%

Question: With Cc1cc(NC(=O)C2CCN(S(=O)(=O)c3ccc4[nH]c(=O)oc4c3)CC2)ccc1Br as the compound, how does the Potency [4] read?
Answer: 16.9 µM (active)

Question: For O=C(O)c1ccc(Cc2c(-c3cccc(-c4ccccc4)c3)[nH]n(-c3nc(C(=O)O)cs3)c2=O)cc1, which Potency [4] is on record?
Answer: 9.52 µM (active)

Question: With COC(=O)CCC(C)C1CCC2C3C(O)C[C@@H]4CC(O)CC[C@@]4(C)C3CC(O)[C@]12C (stereo not given in full) as the compound, how does the Potency [1] read?
Answer: inactive

Question: What about the Potency [2] of the same compound?
Answer: inactive

Question: And the activity change, negative = inhibition [3]?
Answer: 2.8% (inactive)

Question: What about the max response [3, 16] of the same compound?
Answer: -0.322%

Question: And the max response [3, 17]?
Answer: 3.42%

Question: With COC(=O)[C@H]1C(OC)[C@@H](OC(=O)c2cc(OC)c(OC)c(OC)c2)C[C@@H]2CN3CCc4c([nH]c5cc(OC)ccc45)[C@H]3C[C@H]21 (stereo not given in full) as the compound, how does the Potency [2] read?
Answer: inactive

Question: What about the activity change, negative = inhibition [3] of the same compound?
Answer: 8.9% (inactive)

Question: What about the max response [3, 16] of the same compound?
Answer: 4.56%

Question: And the max response [3, 17]?
Answer: 13.7%

Question: For COc1cccc(CNCc2cccn2-c2nnc(N3CCN(c4ccccc4)CC3)s2)c1, which Potency [4] is on record?
Answer: 3.38 µM (active)

Question: For Cc1onc(-c2c(F)cccc2Cl)c1C(=O)Cl, which Potency [4] is on record?
Answer: inactive

Question: With CC(=O)OC1CC[C@@]2(C)C3CC(=O)[C@]4(C)C(C(C)=O)=CCC4C3CC[C@H]2C1 (stereo not given in full) as the compound, how does the Potency [2] read?
Answer: inactive

Question: And the activity change, negative = inhibition [3]?
Answer: -12.8% (inactive)

Question: And the max response [3, 16]?
Answer: 4.87%

Question: And the max response [3, 17]?
Answer: -10%

Question: With Cc1ccc(Nc2nc3ccccc3c3nnc(C)n23)c(C)c1 as the compound, how does the Potency [4] read?
Answer: inactive

Question: With CCOC(=O)c1ccc(Nc2nc3nonc3nc2Nc2cccc(C)c2C)cc1 as the compound, how does the Potency [4] read?
Answer: 10.7 µM (active)

Question: Which Potency [4] does the source give for CCCCCCCCCCCCCCCCNc1ccc(C(=O)O)cc1 here?
Answer: inactive

Question: With Cc1cccc(NC(c2cccc(Cl)c2)c2ccc3cccnc3c2O)n1 (stereo not given) as the compound, how does the Potency [4] read?
Answer: inactive

Question: Which Potency [4] does the source give for COc1ccc(NC(=O)Cn2cc(C(=O)c3cccs3)c3ccccc32)cc1 here?
Answer: 2.68 µM (active)

Question: Which Potency [4] does the source give for Cc1ccccc1CNC(=O)CCCn1c(=O)c2cccn2c2ccccc21 here?
Answer: 6.74 µM (active)

Question: With C=CCNCCCCCC[N+](C)(C)C as the compound, how does the Potency [4] read?
Answer: inactive

Question: With CC12CCC3(C)C(=CC(=O)[C@@H]4C5(C)CC[C@H](O[C@H]6O[C@H](C(=O)O)C(O)C(O)[C@H]6O[C@@H]6O[C@H](C(=O)O)C(O)C(O)C6O)C(C)(C)[C@@H]5CCC43C)[C@@H]1C[C@@](C)(C(=O)O)CC2 (stereo not given in full) as the compound, how does the Potency [4] read?
Answer: inactive

Question: For CCn1cc2nc(SCC(=O)Nc3ccc(OC)c(OC)c3)n(Cc3ccc(Cl)cc3)c(=O)c2n1, which Potency [4] is on record?
Answer: 9.52 µM (active)

Question: Which Potency [4] does the source give for Cc1[nH]n2c(=O)cc(-c3ccccc3Cl)nc2c1-c1ccccc1 here?
Answer: 16.9 µM (active)

Question: Which Potency [4] does the source give for CC1(C#N)CCN(c2c(C(=O)N3CCN(S(C)(=O)=O)CC3)cnc3cc(F)c(F)cc23)CC1 here?
Answer: inactive

Question: Which Potency [4] does the source give for O=C(CCCCCn1c(=O)c2sccc2n(CC(=O)Nc2cccc(Cl)c2)c1=O)NCc1ccc2c(c1)OCO2 here?
Answer: 0.0268 µM (active)

Question: With Cc1nc2c3ccccc3nc(NNC(=O)CCC(=O)N3CCN(c4ccccc4)CC3)n2n1 as the compound, how does the Potency [4] read?
Answer: inactive

Question: With Cc1c(Cl)cccc1NC(=O)Cn1cc(C(=O)C2CCCCC2)c2ccccc21 as the compound, how does the Potency [4] read?
Answer: 5.35 µM (active)

Question: Which results are given for Cc1ccc(Nc2nc3nonc3nc2Nc2cccc(C(F)(F)F)c2)cc1Cl?
Answer: Potency [4]: 9.52 µM (active); Potency [5]: inactive; Potency [6]: 5.35 µM (active)

Question: Which Potency [4] does the source give for CC(=O)C1(O)Cc2c(O)c3c(c(O)c2C(OC2CC(N)C(O)C(C)O2)C1)C(=O)c1ccccc1C3=O (stereo not given) here?
Answer: 12 µM (active)

Question: Which Potency [4] does the source give for Cc1[nH]n2c(=O)cc(-c3ccc(Cl)cc3)nc2c1-c1ccccc1 here?
Answer: inactive

Question: With Cc1ccccc1CNC(=O)CCCn1c(=O)c2cccn2c2cccnc21 as the compound, how does the Potency [4] read?
Answer: 8.49 µM (active)

Question: Which Potency [4] does the source give for Cn1c(=O)c2c(nc(CN3CCN(C(=O)C4CC4)CC3)n2Cc2ccccc2Cl)n(C)c1=O here?
Answer: inactive

Question: For CCOC(=O)c1sc(NC(=O)c2c(-c3ccccc3)c(-c3ccccc3)nn(C)c2=O)nc1C, which Potency [4] is on record?
Answer: inactive

Question: With CC(C)CCn1c(CN2CCN(C(=O)C(C)C)CC2)nc2c1c(=O)n(C)c(=O)n2C as the compound, how does the Potency [4] read?
Answer: inactive

Question: With Cc1ccc(-n2nc3c(N4CCCC(C(=O)NCc5ccccc5C)C4)nnc(C)c3c2C)cc1 (stereo not given) as the compound, how does the Potency [4] read?
Answer: 9.52 µM (active)

Question: What about the Potency [5] of the same compound?
Answer: 1.69 µM (active)

Question: What about the Potency [6] of the same compound?
Answer: 2.68 µM (active)

Question: Which results are given for O=C(O)CN(CC(=O)O)Cc1cc2c(-c3ccccc3C(=O)O)c3cc(CN(CC(=O)O)CC(=O)O)c(=O)cc-3oc2cc1O?
Answer: Potency [7]: inactive; Potency [1]: inactive; Potency [2]: inactive; outcome [8]: inactive; Potency [9]: inactive; Potency [10]: inactive; outcome [11]: inactive; Potency [12]: inactive; Potency [13]: inactive; Potency [4]: inactive; Potency [5]: inactive; Potency [6]: inactive; Potency [14]: inactive; Potency [15]: inactive

Question: Which Potency [4] does the source give for CNC(=O)c1ccc(CSc2nc3ccncc3n2Cc2ccc(C)cc2)cc1 here?
Answer: 13.5 µM (active)

Question: For CC(O)CNC(=O)C(=O)Nc1c2c(nn1-c1ccc(Cl)cc1)CSC2 (stereo not given), which Potency [4] is on record?
Answer: inactive

Question: With COc1ccc(-c2nc3n(n2)C(c2ccc(OC)c(OC)c2)C(C(=O)Nc2cccnc2)=C(C)N3)cc1 (stereo not given) as the compound, how does the Potency [4] read?
Answer: inactive
